Reference: PubChem BioAssay (EPA / NIEHS)
Results filed as inconclusive are left out. Active and inactive are the calls of the source. The calls were made as follows: active = hit-call score of the fitted dose curve at least 0.9, where 1 is the maximum; inconclusive = response in the unintended direction; inactive = score below 0.9.

Each compound was assayed against human LYN Proto-Oncogene, Src family Tyrosine Kinase (LynA), LYN (gene 4067) (UniProt P07948) (assay: NVS_ENZ_hLynA: NovaScreen (NVS) Enzymatic Assay for human LYN Proto-Oncogene, Src family Tyrosine Kinase (LynA) (AID 2283173)).
In short: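 Recombinant kinase with fluorescent substrate; product separated from substrate by electrophoretic mobility shift and read 1 h after dosing. Duplicate screen at 25 uM, then concentration-response up to 50 uM; activity scored as signal loss against DMSO.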

Chain of human LYN Proto-Oncogene, Src family Tyrosine Kinase (LynA), LYN (gene 4067) (P07948 whole entry, looked up): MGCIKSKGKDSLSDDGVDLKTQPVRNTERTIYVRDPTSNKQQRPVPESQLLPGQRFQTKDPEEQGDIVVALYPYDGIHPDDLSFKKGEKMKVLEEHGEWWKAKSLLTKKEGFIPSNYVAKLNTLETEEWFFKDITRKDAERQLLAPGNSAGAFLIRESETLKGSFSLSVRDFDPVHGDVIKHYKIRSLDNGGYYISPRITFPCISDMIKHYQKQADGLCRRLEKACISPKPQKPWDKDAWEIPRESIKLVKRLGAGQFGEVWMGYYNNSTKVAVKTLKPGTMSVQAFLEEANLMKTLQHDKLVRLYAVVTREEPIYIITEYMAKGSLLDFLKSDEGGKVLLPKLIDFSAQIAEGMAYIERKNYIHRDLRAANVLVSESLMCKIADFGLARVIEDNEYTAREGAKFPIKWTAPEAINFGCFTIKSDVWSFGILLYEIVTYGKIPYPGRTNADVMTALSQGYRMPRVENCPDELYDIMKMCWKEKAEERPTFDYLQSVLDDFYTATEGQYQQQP

Structure (SMILES) | outcome | AC50
O=C(N[C@@H](c1ccccc1)[C@@H]1CCCCN1)c1cccc(C(F)(F)F)c1Cl | inactive | 
O=C1NC(=O)C(c2ccccc2)(c2ccccc2)N1 | inactive | 
CCN(CC)CCOc1ccc(C(=C(Cl)c2ccccc2)c2ccccc2)cc1 |  | 19.8 µM (active)
CN(C)C(=O)NC1(c2ccccc2)CCN(CCC[C@]2(c3ccc(Cl)c(Cl)c3)CCCN(C(=O)c3ccccc3)C2)CC1 | inactive | 

Each compound was assayed against Mitogen-activated protein kinase 3 (Homo sapiens) (UniProt P27361) (assay: NVS_ENZ_hMAPK3: NovaScreen (NVS) Enzymatic Assay for human Mitogen-Activated Protein Kinase 3 (MAPK 3) (AID 2283177)).
In short: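 Chemicals were first tested in duplicate at 25 uM, with hits re-run as concentration series (max 50 uM). Recombinant enzyme activity, measured 1 h post-dose in a cell-free format, was read by fluorescence/mobility shift relative to DMSO.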

Chain of Mitogen-activated protein kinase 3 (Homo sapiens) (P27361 whole entry, looked up): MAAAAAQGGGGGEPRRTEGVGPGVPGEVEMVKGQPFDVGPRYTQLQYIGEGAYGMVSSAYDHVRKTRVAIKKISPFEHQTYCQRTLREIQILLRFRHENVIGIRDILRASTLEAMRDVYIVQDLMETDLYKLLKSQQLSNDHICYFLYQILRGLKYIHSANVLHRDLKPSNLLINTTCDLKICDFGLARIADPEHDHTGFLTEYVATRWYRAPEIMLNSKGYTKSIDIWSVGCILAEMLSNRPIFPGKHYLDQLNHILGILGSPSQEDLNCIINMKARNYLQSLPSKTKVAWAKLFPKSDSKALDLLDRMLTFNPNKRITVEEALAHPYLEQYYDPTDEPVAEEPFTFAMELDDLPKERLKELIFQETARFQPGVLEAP

Structure (SMILES) | outcome
O=C(O)c1cccnc1 | inactive
O=C1CCCCC1 | inactive
C=CCCCCCCCCCCCC | inactive
CS(=O)(=O)c1ccc([C@@H](C[C@H]2CCC(=O)C2)C(=O)Nc2cnccn2)cc1Cl | inactive
NC(=Nc1ccccc1)Nc1ccccc1 | inactive
CCCCc1nc2cccnc2n1Cc1ccc(-c2ccccc2-c2nnn[nH]2)cc1 | inactive
O=C(O)CC(O)(CC(=O)O)C(=O)O | inactive
CN(C)C(=O)NC1(c2ccccc2)CCN(CCC[C@]2(c3ccc(Cl)c(Cl)c3)CCCN(C(=O)c3ccccc3)C2)CC1 | inactive
NC=O | inactive

The compounds below were run against Collagenase 3 (Homo sapiens) (UniProt P45452) (assay: NVS_ENZ_hMMP13: NovaScreen (NVS) Enzymatic Assay for human Matrix Metalloproteinase-13 (MMP13) (AID 2283182)).
In short: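 Recombinant MMP13 cleaving fluorescent substrate, cell-free, measured 1 h after dosing. Primary duplicate screen at 25 uM; actives tested in concentration-response up to 50 uM; loss of signal relative to DMSO.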

Structure (SMILES) | AC50 | outcome
Nc1nc(=S)c2[nH]cnc2[nH]1 | 27.1 µM (active) | 
O=C1c2c(O)cccc2Cc2cccc(O)c21 | 0.671 µM (active) | 
Cn1cnc2c1c(=O)[nH]c(=O)n2C |  | inactive
CC(C)(C)c1ccccc1 | 19.4 µM (active) | 
CCCCc1nc2cccnc2n1Cc1ccc(-c2ccccc2-c2nnn[nH]2)cc1 | 24.1 µM (active) | 
O=C(O)c1[nH]n(-c2ccc(S(=O)(=O)O)cc2)c(=O)c1N=Nc1ccc(S(=O)(=O)O)cc1 | 23.6 µM (active) | 
CCc1cc(C2=C(C(=O)O)N(c3ccccc3C(F)(F)F)S(=O)(=O)c3ccccc32)cc2c1OCO2 | 29.6 µM (active) | 

These compounds were tested against human Matrix Metalloproteinase-7 (MMP7), MMP7 (gene 4316) (UniProt P09237) (assay: NVS_ENZ_hMMP7: NovaScreen (NVS) Enzymatic Assay for human Matrix Metalloproteinase-7 (MMP7) (AID 2283183)).
In short: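 Compounds first tested at 25 uM in duplicate, then at up to 50 uM in concentration series if active. Protease activity measured by fluorescence intensity 1 h after dosing, with fitting relative to DMSO.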

Chain of human Matrix Metalloproteinase-7 (MMP7), MMP7 (gene 4316) (P09237 whole entry, looked up): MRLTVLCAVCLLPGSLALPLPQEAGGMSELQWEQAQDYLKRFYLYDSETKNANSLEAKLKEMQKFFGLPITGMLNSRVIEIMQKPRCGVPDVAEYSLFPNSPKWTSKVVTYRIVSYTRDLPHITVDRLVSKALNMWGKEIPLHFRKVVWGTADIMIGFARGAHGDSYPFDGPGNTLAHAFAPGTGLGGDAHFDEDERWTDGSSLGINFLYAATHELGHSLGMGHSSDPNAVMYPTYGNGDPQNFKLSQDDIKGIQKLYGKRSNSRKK

Structure (SMILES) | outcome | AC50
Cc1ccc(-c2cc(C(F)(F)F)nn2-c2ccc(S(N)(=O)=O)cc2)cc1 | inactive | 
Nc1nc(=S)c2[nH]cnc2[nH]1 | inactive | 
O=C1c2c(O)cccc2Cc2cccc(O)c21 |  | 20.3 µM (active)
CN(C)CCCN(C)CCCN(C)C | inactive | 
C#CC(O)C(CC)CCCC (configuration not stated) | inactive | 
O=C(O)c1[nH]n(-c2ccc(S(=O)(=O)O)cc2)c(=O)c1N=Nc1ccc(S(=O)(=O)O)cc1 |  | 12.3 µM (active)
CCc1cc(C2=C(C(=O)O)N(c3ccccc3C(F)(F)F)S(=O)(=O)c3ccccc32)cc2c1OCO2 | inactive | 
